In all, about 290,000 compounds went through this assay and about 570 (0.2%) were called active. About 1% were inconclusive and are not listed. Cut-off read from the data, not from the text of the source: active = inhibition mostly above about 51% (no sharp cut-off); inconclusive = no clear call, values can overlap the other calls; inactive = mostly below about 53%. The list comes from a sample in which actives are over-represented; it also holds similar structures and randomly drawn compounds.
Target: Voltage-dependent N-type calcium channel subunit alpha-1B (Homo sapiens) (UniProt Q00975)
Assay: disruptors of CaV2.2 binding to Mint1 – biochemical, HTRF (AID 2073)
Settings: HTRF protein-protein interaction, Mint1-CaV2.2, at 20 µM, stronger effect = higher value
[1] = measured here: average of repeat tests

Chain of Voltage-dependent N-type calcium channel subunit alpha-1B (Homo sapiens) (Q00975 whole entry, looked up): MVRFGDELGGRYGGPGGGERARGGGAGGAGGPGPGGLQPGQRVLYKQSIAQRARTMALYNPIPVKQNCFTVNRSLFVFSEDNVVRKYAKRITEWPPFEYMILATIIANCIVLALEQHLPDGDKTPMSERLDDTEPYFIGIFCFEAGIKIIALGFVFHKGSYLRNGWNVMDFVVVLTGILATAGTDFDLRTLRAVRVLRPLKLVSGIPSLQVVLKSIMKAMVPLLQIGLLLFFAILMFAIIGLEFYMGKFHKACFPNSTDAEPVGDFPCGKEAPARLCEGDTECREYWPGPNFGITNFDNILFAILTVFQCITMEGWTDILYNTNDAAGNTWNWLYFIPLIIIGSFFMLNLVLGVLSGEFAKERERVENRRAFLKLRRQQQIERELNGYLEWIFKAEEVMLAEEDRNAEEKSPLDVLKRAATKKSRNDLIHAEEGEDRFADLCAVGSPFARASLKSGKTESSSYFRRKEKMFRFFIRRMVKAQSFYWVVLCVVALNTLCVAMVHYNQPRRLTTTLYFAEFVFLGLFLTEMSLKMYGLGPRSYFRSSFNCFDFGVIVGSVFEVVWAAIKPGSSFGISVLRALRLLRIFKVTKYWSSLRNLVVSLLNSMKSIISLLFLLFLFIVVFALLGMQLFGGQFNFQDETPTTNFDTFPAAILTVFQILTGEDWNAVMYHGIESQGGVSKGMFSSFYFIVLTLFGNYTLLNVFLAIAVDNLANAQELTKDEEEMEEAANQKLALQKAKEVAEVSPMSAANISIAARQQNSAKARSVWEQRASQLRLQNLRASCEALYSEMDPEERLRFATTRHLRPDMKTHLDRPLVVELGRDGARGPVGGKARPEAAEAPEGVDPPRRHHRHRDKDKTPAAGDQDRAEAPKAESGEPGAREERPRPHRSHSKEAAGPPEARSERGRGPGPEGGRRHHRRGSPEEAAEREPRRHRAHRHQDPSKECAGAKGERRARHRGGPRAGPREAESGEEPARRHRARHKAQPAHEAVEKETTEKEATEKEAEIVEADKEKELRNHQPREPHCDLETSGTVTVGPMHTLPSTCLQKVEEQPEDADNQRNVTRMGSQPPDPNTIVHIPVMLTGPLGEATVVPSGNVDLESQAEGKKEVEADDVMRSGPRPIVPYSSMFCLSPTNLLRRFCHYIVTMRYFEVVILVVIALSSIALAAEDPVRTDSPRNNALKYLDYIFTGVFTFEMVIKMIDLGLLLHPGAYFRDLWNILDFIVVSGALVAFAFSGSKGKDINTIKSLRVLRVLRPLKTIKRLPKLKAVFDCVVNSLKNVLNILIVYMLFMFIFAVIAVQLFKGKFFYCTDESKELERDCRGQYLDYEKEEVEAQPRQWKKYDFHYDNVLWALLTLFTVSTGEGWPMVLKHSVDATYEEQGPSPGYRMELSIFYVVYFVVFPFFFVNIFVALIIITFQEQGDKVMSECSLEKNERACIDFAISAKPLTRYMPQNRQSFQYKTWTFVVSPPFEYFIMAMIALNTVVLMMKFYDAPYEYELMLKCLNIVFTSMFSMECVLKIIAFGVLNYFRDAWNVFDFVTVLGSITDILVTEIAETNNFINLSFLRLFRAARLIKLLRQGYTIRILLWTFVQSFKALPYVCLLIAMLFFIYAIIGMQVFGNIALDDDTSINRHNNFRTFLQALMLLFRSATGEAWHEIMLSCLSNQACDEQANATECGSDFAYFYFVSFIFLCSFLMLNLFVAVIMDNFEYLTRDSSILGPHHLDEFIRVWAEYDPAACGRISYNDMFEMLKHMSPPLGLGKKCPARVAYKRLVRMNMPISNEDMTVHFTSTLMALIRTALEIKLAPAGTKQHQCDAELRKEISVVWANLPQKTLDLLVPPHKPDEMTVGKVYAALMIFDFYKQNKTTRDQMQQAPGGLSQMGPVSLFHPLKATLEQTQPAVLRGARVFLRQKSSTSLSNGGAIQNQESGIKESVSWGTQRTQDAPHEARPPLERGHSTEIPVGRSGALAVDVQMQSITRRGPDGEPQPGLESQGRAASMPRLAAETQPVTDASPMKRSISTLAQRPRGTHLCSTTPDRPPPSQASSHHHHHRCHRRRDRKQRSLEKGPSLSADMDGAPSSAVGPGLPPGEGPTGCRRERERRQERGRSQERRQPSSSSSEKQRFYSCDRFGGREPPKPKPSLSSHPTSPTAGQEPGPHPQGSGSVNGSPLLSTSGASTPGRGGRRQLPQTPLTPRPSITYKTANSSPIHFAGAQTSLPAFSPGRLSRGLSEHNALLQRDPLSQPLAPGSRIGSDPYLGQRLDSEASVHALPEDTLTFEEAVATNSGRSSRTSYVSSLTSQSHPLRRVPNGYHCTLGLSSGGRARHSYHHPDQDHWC

In the case of `COc1ccc(CNC(=O)Cn2nc([N+](=O)[O-])c(Br)c2C)cc1`, the inhibition is reported as 2.9% (inactive).
With `COc1ccc(NC2CCCN(C(=O)c3csc(C(C)C)n3)C2)cc1OC` (stereo not drawn) the inhibition was -10% (inactive).
With `Cc1ccc2c(Cl)cc(Cl)c(OCC(=O)NCc3ccco3)c2n1` the inhibition was 56.6% (active).
With `N=C1C(c2nc3ccccc3[nH]2)=C(O)CN1NC(=O)c1c[nH]c2ccccc12` the inhibition was 2.4% (inactive).
With `COC(=O)CCC(NC(=O)c1cc(-c2ccc3c(c2)OCCO3)oc1C)C(=O)OC` (stereo not drawn) the inhibition was 61.5% (active).
With `CC(C)c1ccc(/C=C2\SC(N3CCOCC3)=NC2=O)cc1` the inhibition was -2.3% (inactive).
With `N/C(=N\C(=S)Nc1ccccc1)c1ccccc1` the inhibition was 5.2% (inactive).
`CCOc1ccc(C(=O)NC(=S)NCCCN2CCOCC2)cc1` was tested, and the inhibition was -2.3% (inactive).
`CCOC(=O)/C=c1\s/c(=C\c2c(OCC)ccc3ccccc23)c(=O)n1CC(=O)NCC1CCCO1` (stereo not drawn) was tested, and the inhibition was 10.3% (inactive).
`O=C(COc1ccc(Br)cc1Cl)c1ccc[nH]1` was tested, and the inhibition was 24.7% (inactive).
With `CCn1c(O)c(/C=C/C=C/C=Nc2ccccc2)sc1=S` the inhibition was 1.5% (inactive).
With `c1coc(C2=Nc3cccc4cccc(c34)N2)c1` the inhibition was 54.2% (active).
For `CCC(=O)N1CCc2cc(S(=O)(=O)CCC(=O)Nc3ccc(OC)c(OC)c3)ccc21`, the inhibition was 5.3% (inactive).
In the case of `C(=C\c1ccco1)/c1nc2ccccc2[nH]1`, the inhibition is reported as 65.6% (active).
With `Cc1nc2sc(C(c3cccc(F)c3)N3CCN(C(=O)c4ccco4)CC3)c(O)n2n1` (stereo not drawn) the inhibition was 3.9% (inactive).
In the case of `O=C1N/C(=C/c2ccc(N3CCOCC3)o2)C(=O)N1c1cccc(Cl)c1`, the inhibition is reported as 58.7% (active).
With `Nc1c(C(=O)NCC2CCCO2)sc2nc3c(c(-c4ccco4)c12)CC/C3=C\c1ccco1` (stereo not drawn) the inhibition was 86.1% (active).
`Cc1ccc(-c2nc(C=Nc3ccccc3)c(O)o2)cc1` was tested, and the inhibition was -6.2% (inactive).
For `COCCCNC(=O)Cn1nnc(-c2ccc(NC(=O)c3ccc(F)cc3)cc2)n1`, the inhibition was 25.2% (inactive).
`CCOC(=O)N1CCN(C(=O)CSCc2ccccc2C)CC1` was tested, and the inhibition was -5.4% (inactive).
For `CSCCC(NC(=O)OC(C)(C)C)C(=O)NC(C(=O)NC(CC(C)C)C(N)=O)C(C)C` (stereo not drawn), the inhibition was 15.6% (inactive).
`COc1ccccc1NC(=O)C1=C(C)NC(=O)NC1c1ccccc1F` (stereo not drawn) was tested, and the inhibition was 6.4% (inactive).
For `CC(C)Oc1ccc(/C=C(\NC(=O)/C=C/c2ccco2)C(=O)NCCc2nc3ccccc3[nH]2)cc1`, the inhibition was 9.4% (inactive).
`Cc1ccc(N=Cc2nc(-c3ccc(C)cc3)oc2O)cc1` was tested, and the inhibition was 17.5% (inactive).
With `CC1CN(S(=O)(=O)c2ccccc2)C(C)CN1S(=O)(=O)c1ccccc1` (stereo not drawn) the inhibition was 2.3% (inactive).
In the case of `Oc1ccc(N=Nc2c(O)ccc3ccccc23)cc1`, the inhibition is reported as -2.8% (inactive).
For `COc1ccc(N2CSC3=C(C#N)C(c4cc(OC)ccc4OC)CC(=O)N3C2)c(OC)c1` (stereo not drawn), the inhibition was 69.2% (active).
`COC(=O)c1sc2ccccc2c1NC(=O)c1ccc(S(=O)(=O)N2CCCCC2C)cc1` (stereo not drawn) was tested, and the inhibition was -0.4% (inactive).
With `Cc1cc(C)c2nc(-c3cccnc3)cc(C(=O)Nc3ccc(S(=O)(=O)Nc4onc(C)c4C)cc3)c2c1` the inhibition was 31.4% (inactive).
In the case of `CCOC(=O)/C(C#N)=C1/C=Nc2ccccc2N1`, the inhibition is reported as 14.4% (inactive).
With `O=C(NC1CCC(O)CC1)c1cc(-c2ccco2)nc2ccccc12` (stereo not drawn) the inhibition was 51.2% (active) and the inhibition [1] was 50.3%.
In the case of `COc1cc(CNc2ccc3[nH]c(=O)[nH]c3c2)cc(Br)c1OCC(=O)NC(C)(C)C`, the inhibition is reported as -33% (inactive).
In the case of `Cc1nc2c(c(=O)n1Cc1ccccc1Cl)c1nc3ccccc3nc1n2Cc1ccco1`, the inhibition is reported as 38.1% (inactive).
For `CC(=O)C1(C)OC(N)=C(C#N)C(c2ccccc2)C1(C#N)C#N` (stereo not drawn), the inhibition was 48% (inactive).
With `C=C(C)CSc1[nH]c(=O)cc(C)c1C#N` the inhibition was 1.3% (inactive).
In the case of `O=C1NC(=O)/C(=C/c2ccc(N3CCOCC3)o2)N1`, the inhibition is reported as 52.2% (inactive) and the inhibition [1] is reported as 3.9%.
For `CC1(C)CC(=O)C=C(NNC(=O)C2CCCCC2)C1`, the inhibition was 1.6% (inactive).
With `N/C(Cc1ccc(Cl)c(Cl)c1)=N\OC(=O)c1ccc(Br)o1` the inhibition was 5.1% (inactive).
With `COc1cc(NC(=O)c2ccccc2)c(OC)cc1NC(=O)Cc1cccs1` the inhibition was 51.4% (active).
With `Nc1ccc2nc(-c3cc(Cl)c(N)c(Cl)c3)[nH]c2c1` the inhibition was 39.9% (inactive).
For `COc1ccc(C(=O)N2CCCC(CO)(Cc3ccccc3C)C2)o1` (stereo not drawn), the inhibition was 2.1% (inactive).
In the case of `COc1ccc(S(=O)(=O)N2c3ccccc3OCC2C(C)(C)C)cc1` (stereo not drawn), the inhibition is reported as 50.4% (active).
For `Nc1c(C(=O)N/N=C/c2ccccc2Cl)oc2nc(-c3ccccc3)cc(-c3ccco3)c12`, the inhibition was 45.6% (inactive).
`Cc1cc(C)c2c(=O)n(CC(=O)Nc3ccc(Cl)cc3)sc2n1` was tested, and the inhibition was 23.2% (inactive).
In the case of `Cc1ccc(CNC(=O)c2ccc3c(c2)NC(=O)CS3)cc1`, the inhibition is reported as -5.9% (inactive).
In the case of `O=[N+]([O-])c1ccc(-c2cnc3ccccc3n2)cc1`, the inhibition is reported as 6.2% (inactive).
With `CC1CCN(CC(=O)Nc2cccc(Cl)c2)CC1` the inhibition was -2.2% (inactive).
For `CCc1ccccc1N1CSC2=C(C#N)C(c3cc(OC)c(OC)cc3OC)CC(=O)N2C1` (stereo not drawn), the inhibition was 75.6% (inactive) and the inhibition [1] was 34.5%.
`O=C(Nc1ccccc1Cl)c1ccccc1` was tested, and the inhibition was 23.6% (inactive).
In the case of `CCC1(C)Cc2nc3sc(C(=O)O)c(N)c3cc2CO1` (stereo not drawn), the inhibition is reported as 23.8% (inactive).
In the case of `Cc1ccc(C)c(S(=O)(=O)NCc2ccc(C(=O)N3CCOCC3)cc2)c1`, the inhibition is reported as -3.9% (inactive).
With `O=C(CSc1cccc2cccnc12)Nc1ccccc1F` the inhibition was 12.1% (inactive).
For `CCC(=O)Nc1ccc(C(=O)CSc2nc3ccc(C)cc3[nH]2)cc1`, the inhibition was 32.1% (inactive).
With `O=C(NCc1ccccc1)c1sc(=S)n2c1[nH]c(=O)c1ccccc12` the inhibition was -8.6% (inactive).
With `COC(=O)c1ccc(OCCOc2ccccc2C)cc1` the inhibition was 26.5% (inactive).
For `COc1ccc(NC(=O)c2c3c(nc4ccccc24)CCC3)cc1S(=O)(=O)N1CCOCC1`, the inhibition was 59.4% (inactive) and the inhibition [1] was 41.1%.
`Cc1cccc(/C=N/N2CCN(c3ccccc3)CC2)c1` was tested, and the inhibition was -12.6% (inactive).
In the case of `COc1ccc(NS(=O)(=O)c2cccc(-c3n[nH]c(=S)n3Cc3ccccc3)c2)cc1`, the inhibition is reported as 3.7% (inactive).
`CCOc1cc(C(=O)O)cc(Cl)c1OC` was tested, and the inhibition was 0.7% (inactive).
With `CC(C)(C)NC(=O)CSC(=Nc1cccc(F)c1)NC#N` the inhibition was -25.9% (inactive).
With `CCOc1cc(C(c2c(C)[nH][nH]c2=O)c2c(C)[nH][nH]c2=O)cc(Br)c1OC` the inhibition was 5.6% (inactive).
For `COc1ccc(-c2nnc(SCC(=O)NC(=O)NCc3ccco3)o2)cc1`, the inhibition was -1.1% (inactive).
`O=[N+]([O-])c1ccc(Cl)c2c1C1C=CCC1C(c1ccccn1)N2` (stereo not drawn) was tested, and the inhibition was 79.5% (active).
For `COc1ccc2c(n1)Sc1nc3ccccc3nc1N2`, the inhibition was 78.9% (active).
In the case of `N#Cc1c(C(F)(F)F)cc(C2CC2)[nH]c1=O`, the inhibition is reported as 6.1% (inactive).
For `O=C(NCCN1CCOCC1)/C(=C\c1ccccc1Cl)NC(=O)c1ccccc1`, the inhibition was 9.8% (inactive).
In the case of `Nc1c(C(=O)Nc2ccccc2)sc2nc3c(c(-c4ccco4)c12)CCC3`, the inhibition is reported as 29.5% (inactive).
For `O=C(/C=C/c1ccc(Br)o1)NCc1ccccc1`, the inhibition was 76.8% (inactive) and the inhibition [1] was 13.4%.
With `CN(C)CCNc1nc2c(c(=O)[nH]c(=O)n2C)n1CC(O)COc1ccc(Cl)cc1` (stereo not drawn) the inhibition was -3% (inactive).
With `CC1=CC(=O)c2ccccc2C1=O` the inhibition was -11.2% (inactive).
`O=S1(=O)CCC(n2nccc2-c2ccccc2)C1` (stereo not drawn) was tested, and the inhibition was -2.9% (inactive).
With `Cc1ccc(N2C(=O)C3C4CC(=O)C(c5ccccc54)C3C2=O)cc1C` (stereo not drawn) the inhibition was -1.5% (inactive).
In the case of `COc1ccc(C2C(Oc3ccccc3)C(=O)N2c2cc(C)ccc2C)cc1OC` (stereo not drawn), the inhibition is reported as -3.8% (inactive).
`CC(=O)Nc1ccc(OCCOc2ccc(/C=C3\C(=N)N4N=C(C)SC4=NC3=O)cc2)cc1` was tested, and the inhibition was 24.7% (inactive).
In the case of `CCOC(=O)c1cnn(-c2nc(-c3ccccc3)nc3c2COC(C)(C)C3)c1N`, the inhibition is reported as -0.5% (inactive).
For `CC(C)C(=O)N1CCN(c2ccc(NC(=O)c3cccs3)cc2Cl)CC1`, the inhibition was 0.8% (inactive).
In the case of `Cc1ccc(Nc2nc(=O)c3cccnc3s2)cc1`, the inhibition is reported as 2.2% (inactive).
With `O=C(Nc1ccc(S(=O)(=O)Nc2nccs2)cc1)c1ccc(N2C(=O)c3ccccc3C2=O)cc1` the inhibition was 58.8% (active).
`O=C(CC1C(=O)NCCN1Cc1cccc(F)c1)NCCCOc1cccnc1` (stereo not drawn) was tested, and the inhibition was 0.9% (inactive).
With `CC[N+](CC)(CC#Cc1ccccc1)CC(=O)c1ccc(Cl)cc1` the inhibition was -0.1% (inactive).
For `O=C(O)c1cc(-c2ccco2)nc2ccccc12`, the inhibition was -11.5% (inactive).
`O=C(Nc1ncc2c(n1)CC(c1ccco1)CC2=O)c1ccccc1` (stereo not drawn) was tested, and the inhibition was 33.5% (inactive).
In the case of `CC1(C(=O)N2CC3(CC(c4cccc([N+](=O)[O-])c4)=NO3)C[C@H]2C(=O)NCC(N)=O)CC1` (stereo partly drawn), the inhibition is reported as -4.4% (inactive).
With `O=C(O)C1Nc2c(Cl)cc(Cl)cc2C2C=CCC12` (stereo not drawn) the inhibition was 51.5% (active).
In the case of `COc1ccc(N/C(=N/c2nc(C)cc(C)n2)NC(=O)c2ccccc2)cc1`, the inhibition is reported as 8.5% (inactive).
`O=C(NNc1nc(-c2ccc(F)cc2)cs1)c1ccccc1` was tested, and the inhibition was 71.1% (active).
In the case of `CS(=O)(=O)N(CC(=O)N1CCCC1)Cc1ccc(Cl)c(Cl)c1`, the inhibition is reported as 9.7% (inactive).
With `C/C(CC(=O)Nc1ccc2c(c1)OCCO2)=N\NC(=O)COc1ccccc1` the inhibition was 1.2% (inactive).
With `CCN(C(=O)COC(=O)c1c(C)nn(-c2ccccc2)c1C)C1CCS(=O)(=O)C1` (stereo not drawn) the inhibition was 6.4% (inactive).
With `COc1ccccc1N=Cc1c(C)c(C#N)c2[nH]c3ccccc3n2c1=O` the inhibition was 71.7% (active).
`O=C(O)c1cc(NCc2cccs2)ccc1N1CCOCC1` was tested, and the inhibition was 9.9% (inactive).
`CCN(CC)c1nc2c3c(nc4c(c3c1C#N)CC(=O)N4c1ccc(Cl)cc1)NC(C)=N2` was tested, and the inhibition was 15.5% (inactive).
With `Cc1cc(C)cc(NC(=S)Nc2cccc3cnccc23)c1` the inhibition was 16.7% (inactive).
